Results published in PubChem BioAssay (NCI).
The panel holds about 83,000 compounds, 20% with a hit somewhere; the sample as a whole holds those more often.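 Growth was measured after 48 h exposure to one concentration of compound in 96-well plates. Values under 10 count as active.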 Values without a mark were called inactive. Activity calls are given as the source filed them.

These compounds were tested on EKVX NSCLC (assay: NCI-60 one-dose screen, 48 h (100 = growth as untreated, 0 = no growth, -100 = all killed)). Details: 10 µM unless noted.

Structure (SMILES) | growth
Oc1ccc(Cc2ccc(O)c(C3CC(c4ccc(Cl)cc4)=NN3)c2)cc1C1CC(c2ccc(Cl)cc2)=NN1 (centres undefined) | -6.4% (active)
CCC1=C(c2ccc(OC)cc2)C(C)Oc2cc(OC(C)=O)ccc21 (centres undefined) | 75%
COc1ccc(/C=N\Nc2ccc([N+](=O)[O-])cn2)cc1OC | 63.6%
COc1ncc(-c2ccc3nccc(C#CCN4CCN(S(C)(=O)=O)CC4)c3c2)cc1NS(=O)(=O)c1ccc(F)cc1F | 9.26% (active)
O=C(Nc1ccc(Cl)cc1)Nc1ccc(Nc2nncc3ccccc23)cc1 | 20.6%
Cc1cc(NC(=O)c2ccc(N)cc2)ccc1N=Nc1ccc2c(O)c(N=Nc3ccc(Cl)c(S(=O)(=O)O)c3)c(S(=O)(=O)O)cc2c1 | 106%
CCC(CCC(C)C1CCC2C3CC=C4CC(O)CCC4(C)C3CCC12C)C(C)C (centres undefined) (tested in a mixture with another compound) | 115%
CCN1CCN(c2cc(-c3cn[nH]c3-c3cc(C)cc(OC)c3)nc(-c3cccnc3)n2)CC1 | 106%
Cc1ccc(NC(=O)Nc2ccc(-c3cccnc3)cc2N2CCC(CO)CC2)cc1 | 55.5%
Cc1c(C(N)=O)sc2ncn(CC(=O)Nc3ccc(Cl)cc3)c(=O)c12 | 104%
COc1cc(/C=C/c2nnc(-c3cc(-c4ccccc4)n[nH]3)o2)cc(OC)c1OC | 102%
N#Cc1cnc2cc(OC[C@H](O)CO)c(NC(=O)CC3CSSC3)cc2c1Nc1ccc(OCc2cccc(F)c2)c(Cl)c1 | -69.9% (active)
COc1ccc(/C=N/NC(=O)c2ccc(S(C)(=O)=O)cc2)cc1OC | 103%
O=C1OC(c2ccc(-c3ccccc3)cc2)=C/C1=C/c1cccs1 | 78.8%
CCOC(=O)C1=C(C)N2C(=NC3=C(CCC/C3=C\c3ccc(Cl)cc3)C2c2ccc(Cl)cc2)S1 (centres undefined) | 64.6%
COc1cc(C2C=C(c3ccc(C)cc3)Nc3nc(SC)[nH]c(=O)c32)ccc1Oc1ccnc2cc(Cl)ccc12 (centres undefined) | 77%
Oc1ccccc1C=Nc1ccccc1N=Cc1ccccc1O.[Cu+2] | 67.1%
CN(CC(=O)N(Cc1ccc(C2CCCCC2)cc1)c1ccc(C(=O)O)cc1)S(=O)(=O)c1c(F)c(F)c(F)c(F)c1F | 92.1%
Cc1cc(C(C)(C)c2cc(C)c(O)c(CN(C)C)c2)cc(CN(C)C)c1O | 92.3%
O=C1CCCN1C1CCN(Cc2cc3ccccc3[nH]c2=O)c2ccccc21 (centres undefined) | 79%
CCOC(=O)/C=C(/C)Sc1cc(O)c2ccccc2c1O | 44.8%
COc1ccc(-c2cc(Cc3cccs3)c(=O)n(Cn3cncn3)n2)cc1 | 103%

Each compound was assayed on SN12C renal in the same assay as above. Details: 10 µM unless noted.

Structure (SMILES) | growth
Nc1ccc(C2=Nc3cccc4cccc(c34)S2)cc1 | 94.2%
COc1cc2c(cc1OCCCOc1ccc(-c3cc4ccccc4c4ccccc34)cc1)N=C[C@@H]1CCCN1C2=O | -73.5% (active)
O=C(CCc1nnc(Cn2ccnc2)o1)c1nc2ccccc2[nH]1 | 98.5%
O=C(COC(=O)[C@H](C[Se][Se]C[C@H](NC(=O)c1ccc(Br)cc1F)C(=O)OCC(=O)c1ccc(F)cc1)NC(=O)c1ccc(Br)cc1F)c1ccc(F)cc1 | -100% (active)
COc1ccc2[nH]cc(/C=C3/C(=O)Nc4ccc(Cl)cc43)c2c1 | 76.6%
Cc1cccc(Cl)c1NC(=O)c1ccc2nc(NC(=O)NC3CC(C)(C)NC(C)(C)C3)sc2c1 | 56.5%
NNC(=O)C1CC2c3ccccc3C1c1ccccc12 (centres undefined) | 97.8%
Cn1[nH]cc(/C=N/C(N)=O)c1=O | 108%
COc1ccc2[nH]c(-c3ccccc3)cc2c1 | 97.1%
CCCCn1c(Cc2ccc(Cl)cc2)nc2cc(OC)c(OC)cc2c1=O | 83.6%
c1coc([C@@H]2C[C@@H]3Cc4ccc5ccccc5c4N2O3)c1 | 108%
CC(O)c1nc2c(c(=O)n(C)c(=O)n2C)n1C (centres undefined) | 104%
Nc1ccccc1-c1ccc([N+](=O)[O-])cc1 | 60.3%
C=C(C[C@](O)(C(=O)/C=C/c1ccc(Cl)cc1)C(=O)OC)c1ccccc1 | 74.8%
N#Cc1ccc(NC(=O)Nc2ccc(Oc3ccc(NC(=O)Nc4ccc(C#N)cc4)cc3)cc2)cc1 | 39%
Oc1ccc(Cc2ccc(O)c(C3CC(c4ccc(Cl)cc4)=NN3)c2)cc1C1CC(c2ccc(Cl)cc2)=NN1 (centres undefined) | 24.9%
CCC1=C(c2ccc(OC)cc2)C(C)Oc2cc(OC(C)=O)ccc21 (centres undefined) | 90.4%
COc1ccc(/C=N\Nc2ccc([N+](=O)[O-])cn2)cc1OC | 26.2%
COc1ncc(-c2ccc3nccc(C#CCN4CCN(S(C)(=O)=O)CC4)c3c2)cc1NS(=O)(=O)c1ccc(F)cc1F | 2.52% (active)

Structure (SMILES) | growth
O=C(Nc1ccc(Cl)cc1)Nc1ccc(Nc2nncc3ccccc23)cc1 | 26.4%
Cc1cc(NC(=O)c2ccc(N)cc2)ccc1N=Nc1ccc2c(O)c(N=Nc3ccc(Cl)c(S(=O)(=O)O)c3)c(S(=O)(=O)O)cc2c1 | 102%
CCC(CCC(C)C1CCC2C3CC=C4CC(O)CCC4(C)C3CCC12C)C(C)C (centres undefined) (tested in a mixture with another compound) | 84.4%
CCN1CCN(c2cc(-c3cn[nH]c3-c3cc(C)cc(OC)c3)nc(-c3cccnc3)n2)CC1 | 85%
Cc1ccc(NC(=O)Nc2ccc(-c3cccnc3)cc2N2CCC(CO)CC2)cc1 | 41%
Cc1c(C(N)=O)sc2ncn(CC(=O)Nc3ccc(Cl)cc3)c(=O)c12 | 112%
COc1cc(/C=C/c2nnc(-c3cc(-c4ccccc4)n[nH]3)o2)cc(OC)c1OC | 99.5%
N#Cc1cnc2cc(OC[C@H](O)CO)c(NC(=O)CC3CSSC3)cc2c1Nc1ccc(OCc2cccc(F)c2)c(Cl)c1 | -65.7% (active)
COc1ccc(/C=N/NC(=O)c2ccc(S(C)(=O)=O)cc2)cc1OC | 98.3%
O=C1OC(c2ccc(-c3ccccc3)cc2)=C/C1=C/c1cccs1 | 80.9%
CCOC(=O)C1=C(C)N2C(=NC3=C(CCC/C3=C\c3ccc(Cl)cc3)C2c2ccc(Cl)cc2)S1 (centres undefined) | 58.1%
COc1cc(C2C=C(c3ccc(C)cc3)Nc3nc(SC)[nH]c(=O)c32)ccc1Oc1ccnc2cc(Cl)ccc12 (centres undefined) | 67%
Oc1ccccc1C=Nc1ccccc1N=Cc1ccccc1O.[Cu+2] | 60.3%
CN(CC(=O)N(Cc1ccc(C2CCCCC2)cc1)c1ccc(C(=O)O)cc1)S(=O)(=O)c1c(F)c(F)c(F)c(F)c1F | 19%
Cc1cc(C(C)(C)c2cc(C)c(O)c(CN(C)C)c2)cc(CN(C)C)c1O | 96.3%
O=C1CCCN1C1CCN(Cc2cc3ccccc3[nH]c2=O)c2ccccc21 (centres undefined) | 88.3%
CCOC(=O)/C=C(/C)Sc1cc(O)c2ccccc2c1O | -68.3% (active)
COc1ccc(-c2cc(Cc3cccs3)c(=O)n(Cn3cncn3)n2)cc1 | 93.1%
